Screens (PubChem BioAssay)
Hits are enriched below; roughly 0.93% of the tested compounds scored in any of these assays.
TRPML1 agonist: agonists of human TRPML1 channel. TRPML1-expressing cells, Ca2+ dye fluorescence, FDSS. activation, % (no concentration beside the values). hit rate 0.12% among 410,000; in the data active means activation above about 50%; inconclusive means mostly about 30% to 49%
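In this qHTS format, compounds were pin-transferred onto Ca8-dye-loaded TRPML1-DL cells induced with Tet overnight, and intracellular Ca2+ fluorescence was recorded kinetically for 110 s after a 10 s baseline. A subsequent 4uM final 54-4 (EC80) addition followed by a second 110 s read served as the antagonist phase.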
TRHR enhancer-1: allosterically enhances the human TRH receptor; hit rate 0.66% among 360,000; enhancement, % at 2 µM; TRHR cells, fluo-8 calcium fluorescence, EC20 TRH enhancement; in the data active means enhancement above about 30%
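TRHR-expressing cells loaded with fluo-8 calcium dye were read kinetically (ex 480/em 530) during compound addition, then stimulated with an EC20 of TRH (10 nM final). Enhancement of the Gq-mediated intracellular calcium response was scored.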
TRHR agonist-1: activates the human TRH receptor | P34981 | TRHR cells, calcium flux fluo-8, FDSS agonist mode | activation, % at 2 µM | hit rate 0.18% among 360,000 | AID 493084; in the data active means activation above about 30%
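Read-out: compound-evoked intracellular calcium rise in TRHR cells, fluo-8 dye, kinetic FDSS fluorescence at 1 s/cycle following a 10-cycle baseline. Cells cultured overnight before dye loading (30 min–1.5 h, RT).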
PTHR1 ag: activates the human parathyroid hormone receptor PTHR1; Q03431; HEK293 GP2 PTHR1 cells, GloSensor cAMP luminescence, 1 h; Potency, µM (titrated, usually from 115 µM), actives largely listed as activators; hit rate 0.075% among 410,000; AID 743266; further: nearly all actives have a fitted effect of over 55% in size
Target sequence (Q03431 whole entry, looked up): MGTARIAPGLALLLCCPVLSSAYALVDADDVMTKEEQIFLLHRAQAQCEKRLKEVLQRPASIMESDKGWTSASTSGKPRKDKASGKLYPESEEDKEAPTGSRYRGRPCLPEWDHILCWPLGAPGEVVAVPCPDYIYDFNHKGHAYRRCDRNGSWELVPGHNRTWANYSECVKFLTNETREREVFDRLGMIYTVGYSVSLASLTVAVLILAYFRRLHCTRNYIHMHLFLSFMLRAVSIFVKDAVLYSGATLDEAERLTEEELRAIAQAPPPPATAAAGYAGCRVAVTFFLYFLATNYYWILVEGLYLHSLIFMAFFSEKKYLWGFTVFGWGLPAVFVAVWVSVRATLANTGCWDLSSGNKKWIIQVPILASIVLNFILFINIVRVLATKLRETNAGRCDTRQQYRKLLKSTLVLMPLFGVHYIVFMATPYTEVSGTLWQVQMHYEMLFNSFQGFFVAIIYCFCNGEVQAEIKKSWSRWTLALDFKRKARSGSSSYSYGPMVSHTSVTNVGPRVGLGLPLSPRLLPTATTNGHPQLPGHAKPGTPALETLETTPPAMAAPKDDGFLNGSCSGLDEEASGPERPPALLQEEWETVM
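HEK-293-derived GP2 cells expressing PTHR1 and a GloSensor cAMP reporter, 3,000/well, plated overnight, given luciferin plus IBMX (each 0.5 mM as added) for 1 h at 37 °C, then compound for 1 h at 37 °C. Luminescence was read after 15 min at room temperature.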
GLP1R cytotox: cytotoxicity in counter-screen for GLP-1R inverse agonists; Potency, µM (titrated, usually from 38.3 µM), actives largely listed as inhibitors; HEK293 cAMP-luciferase reporter cells, luminescence, 24 h; hit rate 0.13% among 410,000; AID 624418;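 further: loss of luciferase light is scored as toxicity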
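1536-well qHTS counterscreen of the MLSMR; 200 cells/uL, 12 h pre-incubation, 23 nL cpd, 24 h at 37 deg C 5% CO2, luciferase detection reagent, 12 min RT, luminescence. Inhibition = undesired.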
TRPML1 blocker: blocks the human TRPML1 channel. TRPML1-inducible cells, Ca2+ dye fluorescence, FDSS; stronger effect = lower value; inhibition of EC80 agonist-evoked calcium signal. AID 624415. activity change, negative = inhibition, % (no concentration beside the values). Q9GZU1. hit rate 0.02% among 390,000; in the data active means activity change below about -50%; inconclusive means between about -30% and that limit;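 further: stimulus is agonist 54-4 at its EC80 concentration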
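TRPML1-DL cells, Tet-induced overnight (~16 h, 37 °C) at 1,500 cells/well, were loaded with Ca8 no-wash dye plus quencher for 45-90 min at room temperature. Compounds were pinned during FDSS kinetic reading; agonist 54-4 at EC80 (4 uM final) then added.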
TRHR enhancer-2: confirmation of human TRH receptor allosteric enhancers | shares compounds with TRHR enhancer-1 | TRH receptor cell assay, enhancer confirmation qHTS | AID 493076 | 970 tested, under 10 active | activity change, negative = inhibition, % at 46.1 µM;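 further: compound effect scored on response to added TRH at EC20 of 10 nM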
TRHR agonist-2: human TRH receptor agonism confirmation; TRHR-expressing cells, agonist activation read-out; hit rate 8% among 970; AID 493078; Potency, µM (series often up to 46.1 µM), most hits filed as activators; shares compounds with TRHR enhancer-1; further: nearly all actives have a fitted effect of over 75% in size
Hits are given with their value; - = inactive; ? = inconclusive; . = not tested or not shown; [ ] = remark or other dose. Unless noted, the call rests on the fitted dose curve; in most records, active means well fitted curve in the direction sought with a large enough effect; inconclusive means small, poorly fitted or top-dose-only effect, or another doubt; inactive means no such curve, though single readings can be large; an effect the other way counts as inactive or inconclusive.

SMILES | TRPML1 agonist | TRHR enhancer-1 | TRHR agonist-1 | PTHR1 ag | GLP1R cytotox | TRPML1 blocker | TRHR enhancer-2 | TRHR agonist-2
N/C(Cc1cccc2ccccc12)=N\OC(=O)c1cccs1 | - | - | - | - | - | - | . | .
COc1cc(/C=C2\SC(=S)N(C(Cc3ccccc3)C(=O)O)C2=O)ccc1O (centres undefined) | - | - | 34 | - | 10µM | - | - | ?
Cc1[nH]nc2c1C1(C(=O)Nc3ccc([N+](=O)[O-])cc31)C(C#N)=C(N)O2 (centres undefined) | - | 116 | - | - | - | - | - | -
CCOC(=O)c1[nH]c2ccc(F)cc2c1NC(=O)CN1CCc2cc(OC)c(OC)cc2C1 | . | 43 | - | . | . | . | - | -
O=C(c1cc(-c2ccc(Cl)cc2)on1)N1CCCCCC1 | - | - | - | - | - | - | . | .
Cc1ccccc1Nc1nc(N)nc(COC(=O)CCS(=O)(=O)c2ccccc2)n1 | - | - | - | - | - | - | . | .
COc1ccc(NC2CCCN(C(=O)CSc3ccncc3)C2)cc1 (centres undefined) | - | 83 | - | - | - | ? | - | -
Cc1ccccc1N1CCN(c2ccc(NC(=O)C3CCCCC3C(=O)O)cc2)CC1 (centres undefined) | - | 42 | - | - | - | - | - | -
Cc1cccc2cc3c(N)c(C(=O)N4CCc5ccccc54)sc3nc12 | - | - | 53 | - | - | - | ? | 18µM
CCc1cc(C(=O)N2CCCC(CCC(=O)N3CCN(c4ccccn4)CC3)C2)no1 (centres undefined) | - | 42 | - | - | - | - | - | -
COc1ccc([N+](=O)[O-])cc1NC(=O)c1cn(-c2ccc(Cl)cc2)c(=O)c2ccccc12 | - | 72 | - | - | - | - | ? | -
CCOC(=O)c1[nH]c(C)c(C(=O)N(CC)CC)c1C | - | 52 | - | - | - | - | - | -
CN1CCN(C(=S)NC(=O)c2cccc([N+](=O)[O-])c2)CC1 | - | 50 | - | - | ? | - | - | -
CCCCc1nnc(NC(=O)C2CCN(c3ncnc4sc(C)c(C)c34)CC2)s1 | - | - | - | - | - | - | . | .
COc1ccccc1C/C(N)=N/OC(=O)c1cccs1 | - | 47 | - | - | ? | - | - | -
COc1cc(/C=C2\SC(=S)N(NC(=O)c3cccnc3)C2=O)ccc1O | - | - | - | - | ? | - | . | .
COC(=O)c1ccc(NC(=S)NCCc2ccc(OC)cc2)cc1 | - | - | - | - | - | - | . | .
CC(=O)Nc1cccc(C(=O)/C=C/c2ccc(/C=C/C(=O)c3cccc(NC(C)=O)c3)cc2)c1 | . | - | - | . | . | . | . | .
COc1ccc(NC(=O)CNS(=O)(=O)c2ccc(Cl)cc2)cc1 | - | 44 | - | - | - | - | - | -
O=C(NCCc1ccc(Cl)cc1)C12CC3CC(CC(O)(C3)C1)C2 | - | 45 | - | - | - | - | - | -
CCOc1ccc(/C=C/c2ccc3ccccc3[n+]2C)cc1OCC | - | . | . | . | . | . | . | .
CCOc1ccc(-c2cc(C(=O)OC)nc3c2c(=O)n(C)c(=O)n3C)cc1 | - | 43 | - | - | - | - | - | -
O=C(NNC(=O)c1n[nH]c2ccccc12)c1ccccc1 | - | 49 | - | - | - | - | ? | -
COc1ccccc1N1CCN(Cc2c[nH]c3ccccc23)CC1 | - | - | - | - | - | - | . | .
CC(C)(C)OC(=O)N1CCC(c2c(C(=O)N3CCC(c4ccccc4)C3)cnn2-c2ccc(Cl)cc2)CC1 (centres undefined) | - | - | - | - | - | - | . | .
CCc1cccc2c(C(O)c3c[nH]c4ccccc34)c[nH]c12 (centres undefined) | - | . | . | . | . | . | . | .
Cn1c(SCC(=O)NCc2ccco2)nnc1-c1cccc(NC(=O)c2ccccc2)c1 | - | . | . | . | . | . | . | .
O=C(CSc1nccc(=O)[nH]1)Nc1ccc2c(c1)OCCO2 | - | - | - | ? | - | - | . | .
CCOC(=O)c1sc(N2C(=O)c3oc4ccc(F)cc4c(=O)c3C2c2ccc(C)cc2)nc1C (centres undefined) | - | . | . | . | . | . | . | .
Cc1ccccc1Nc1nc(N)nc(COC(=O)CC2CC3CCC2C3)n1 (centres undefined) | - | 51 | - | - | - | - | - | -
